Consider seven compounds from PubChem BioAssay (EPA / NIEHS).

Some compounds were tested as several samples or in several runs, with calls that do not always agree. Active and inactive are the calls of the source. How the source made its calls: active means hit-call score of the fitted dose curve at least 0.9, where 1 is the maximum; inactive means score below 0.9.

Read-out in experiment [1]: Vascular endothelial growth factor receptor 2 (Homo sapiens) (UniProt P35968)
Nature of the experiment: BSK_4H_VEGFRII: BioMAP Diversity Plus: 4H Assay for Vascular endothelial growth factor receptor 2 (VEGFR2) Biomarker Activity (AID 2283031).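 On AC50: cell-surface VEGFR2 protein level quantified by ELISA.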 Conditions: primary human endothelial cells (HUVEC); actives raise or lower the signal. The method, boiled down: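 In this multiplexed HUVEC system, biomarker ELISA was performed after 24 h chemical exposure. Parallel SRB staining (TCA fixation, 560 nm) tracked cytotoxicity; DMSO served as baseline.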

Read-out in experiment [2]: Human Leukocyte Antigen - DR isotype (HLADR), HLA-DRA (gene 3122)
Nature of the experiment: BSK_BE3C_HLADR: BioMAP Diversity Plus: BE3C Assay for Human Leukocyte Antigen - DR isotype (HLADR) Biomarker Activity (AID 2283032). The conditions noted are these: primary human bronchial epithelial cells; actives raise or lower the signal. The gist of the method: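 ELISA read-out of HLA-DR on human lung bronchial epithelial primary cells, measured 24 h post-dosing. Both increases and decreases were scored relative to DMSO vehicle.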

Read-out in experiment [3]: Vascular cell adhesion molecule 1 (VCAM1), VCAM1 (gene 7412)
The experiment can be described thus: BSK_4H_VCAM1: BioMAP Diversity Plus: 4H Assay for Vascular cell adhesion molecule 1 (VCAM1) Biomarker Activity (AID 2283033).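 On outcome: cell-surface VCAM-1 protein measured by ELISA.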 Conditions: primary human endothelial cells (HUVEC); actives raise or lower the signal. The gist of the method: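 ELISA read-out of VCAM-1 on human umbilical vein endothelium 24 hours after chemical dosing; gain or loss of signal was fitted relative to DMSO, with sulforhodamine B staining of parallel cultures flagging overt cytotoxicity.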

Read-out in experiment [4]: Interferon-gamma inducible Protein 10 (IP10), CXCL10 (gene 3627)
Nature of the experiment: BSK_BE3C_IP10: BioMAP Diversity Plus: BE3C Assay for Interferon-gamma inducible Protein 10 (IP10) Biomarker Activity (AID 2283034). Conditions: primary human bronchial epithelial cells; actives raise or lower the signal. The gist of the method:
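Chemical is dosed onto human lung bronchial epithelial primary cells, cultures are incubated 24 h, and IP-10 is then quantified by ELISA. Gain or loss of signal is fitted in both directions relative to DMSO.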

Read-out in experiment [5]: Monokine induced gamma interferon (MIG), CXCL9 (gene 4283)
The experiment can be described thus: BSK_BE3C_MIG: BioMAP Diversity Plus: BE3C Assay for Monokine induced gamma interferon (MIG) Biomarker Activity (AID 2283035).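 Further: MIG protein measured by ELISA in BE3C cultures after 24 h of dosing.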 Conditions: primary human bronchial epithelial cells; actives raise or lower the signal. The method, boiled down:
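Primary human bronchial epithelial cells treated for 24 h; MIG levels measured by ELISA, fitted bidirectionally versus DMSO. Parallel SRB total-protein staining assessed cytotoxicity.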

Read-out in experiment [6]: Plasminogen activator inhibitor-1 (PAI1), SERPINE1 (gene 5054)
The experiment can be described thus: BSK_BE3C_PAI1: BioMAP Diversity Plus: BE3C Assay for Plasminogen activator inhibitor-1 (PAI1) Biomarker Activity (AID 2283037). Conditions: primary human bronchial epithelial cells; actives raise or lower the signal. The gist of the method:
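Primary human lung bronchial epithelial cells; chemical dosing; 24 h; PAI-1 measured by ELISA; bidirectional fit referenced to DMSO as negative control.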

Read-out in experiment [7]: urokinase plasminogen activator (uPA), PLAU (gene 5328)
Nature of the experiment: BSK_BE3C_uPA: BioMAP Diversity Plus: BE3C Assay for urokinase plasminogen activator (uPA) Biomarker Activity (AID 2283038).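 On outcome: uPA protein level quantified by ELISA in cell cultures; uPA read one day after compound addition.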 Conditions: primary human bronchial epithelial cells; actives raise or lower the signal. The gist of the method:
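Using confluent primary human lung bronchial epithelial cultures, we dosed chemicals, waited 24 h, then ran a uPA ELISA, fitting bidirectionally against DMSO.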

Read-out in experiment [8]: Urokinase-type plasminogen activator receptor (uPAR), PLAUR (gene 5329)
The experiment can be described thus: BSK_BE3C_uPAR: BioMAP Diversity Plus: BE3C Assay for Urokinase-type plasminogen activator receptor (uPAR) Biomarker Activity (AID 2283039).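 Further: cells exposed to compound for one day before measurement.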 Conditions: primary human bronchial epithelial cells; actives raise or lower the signal. The method, boiled down:
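Human bronchial epithelial primary cells; chemical exposure 24 h; uPAR by ELISA; bidirectional fit vs DMSO control.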

Read-out in experiment [9]: Interleukin-6 (IL6), IL6 (gene 3569)
The experiment can be described thus: BSK_CASM3C_IL6: BioMAP Diversity Plus: CASM3C Assay for Interleukin-6 (IL6) Biomarker Activity for (AID 2283040). Conditions: primary human coronary artery smooth muscle cells; actives raise or lower the signal.

Read-out in experiment [10]: Tissue plasminogen activator (tPA), PLAT (gene 5327)
Nature of the experiment: BSK_BE3C_tPA: BioMAP Diversity Plus: BE3C Assay for Tissue plasminogen activator (tPA) Biomarker Activity (AID 2283041).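 Further: tPA level quantified by ELISA one day after compound addition.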 Conditions: primary human bronchial epithelial cells; actives raise or lower the signal. The gist of the method: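 Primary human lung bronchial epithelial cultures receive test chemical; after 24 h, tPA is quantified by ELISA, and gain or loss of signal is fitted bidirectionally relative to DMSO baseline.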

Read-out in experiment [11]: Interleukin-8 (IL8), CXCL8 (gene 3576)
The experiment can be described thus: BSK_CASM3C_IL8: BioMAP Diversity Plus: CASM3C Assay for Interleukin-8 (IL8) Biomarker Activity (AID 2283042).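 Further: IL-8 protein level quantified by ELISA.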 Conditions: primary human coronary artery smooth muscle cells; actives raise or lower the signal.

Read-out in experiment [12]: Human Leukocyte Antigen - DR isotype (HLADR), HLA-DRA (gene 3122)
The experiment can be described thus: BSK_CASM3C_HLADR: BioMAP Diversity Plus: CASM3C Assay for Human Leukocyte Antigen - DR isotype (HLADR) Biomarker Activity (AID 2283043).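 Further: cell-surface HLA-DR protein level quantified by ELISA.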 Conditions: primary human coronary artery smooth muscle cells; actives raise or lower the signal.

Read-out in experiment [13]: Macrophage colony-stimulating factor (MCSF), CSF1 (gene 1435)
Nature of the experiment: BSK_CASM3C_MCSF: BioMAP Diversity Plus: CASM3C Assay for Macrophage colony-stimulating factor (MCSF) Biomarker Activity (AID 2283044).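 Further: M-CSF protein amount quantified by ELISA after 24 h exposure.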 Conditions: primary human coronary artery smooth muscle cells; actives raise or lower the signal.

Read-out in experiment [14]: Low-density lipoprotein receptor (LDLR), LDLR (gene 3949)
The experiment can be described thus: BSK_CASM3C_LDLR: BioMAP Diversity Plus: CASM3C Assay for Low-density lipoprotein receptor (LDLR) Biomarker Activity (AID 2283045).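 Further: LDLR protein level on the cell surface quantified by ELISA.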 The conditions noted are these: primary human coronary artery smooth muscle cells; actives raise or lower the signal.

Read-out in experiment [15]: Monocyte Chemoattractant Protein-1 (MCP1), CCL2 (gene 6347)
Nature of the experiment: BSK_CASM3C_MCP1: BioMAP Diversity Plus: CASM3C Assay for Monocyte Chemoattractant Protein-1 (MCP1) Biomarker Activity (AID 2283046).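 Further: MCP-1 level quantified by ELISA 24 h after dosing.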 Conditions: primary human coronary artery smooth muscle cells; actives raise or lower the signal.

The nature of experiment [16]: BSK_CASM3C_Proliferation: Cell Proliferation Assessment in the BioMAP Diversity Plus: CASM3C Assay (AID 2283047).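 Further: sulforhodamine B total protein stain as relative cell number at 560 nm; sub-confluent cells exposed 48 h before staining; fitted both ways against DMSO so gain or loss of cell number.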 Conditions: primary human coronary artery smooth muscle cells.
Read-out in experiment [17]: Monokine induced gamma interferon (MIG), CXCL9 (gene 4283)
The experiment can be described thus: BSK_CASM3C_MIG: BioMAP Diversity Plus: CASM3C Assay for Monokine induced gamma interferon (MIG) Biomarker Activity (AID 2283048). Conditions: primary human coronary artery smooth muscle cells; actives raise or lower the signal.

Read-out in experiment [18]: serum amyloid A (SAA), SAA1 (gene 6288)
Nature of the experiment: BSK_CASM3C_SAA: BioMAP Diversity Plus: CASM3C Assay for serum amyloid A (SAA) Biomarker Activity (AID 2283049).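 Further: SAA protein level quantified by ELISA.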 The conditions noted are these: primary human coronary artery smooth muscle cells; actives raise or lower the signal.

A short description of experiment [19]: BSK_CASM3C_SRB: Viability Assessment in the BioMAP Diversity Plus: CASM3C Assay (AID 2283050).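 Further: total protein by SRB staining as cytotoxicity measure in parallel cultures.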 The conditions noted are these: primary human coronary artery smooth muscle cells.
Read-out in experiment [20]: Transforming growth factor beta 1 (TGFb1), TGFB1 (gene 7040)
Nature of the experiment: BSK_BE3C_TGFb1: BioMAP Diversity Plus: BE3C Assay for Transforming growth factor beta 1 (TGFb1) Biomarker Activity (AID 2283036;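 further: TGF-b1 protein level measured by ELISA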). The conditions noted are these: primary human bronchial epithelial cells; actives raise or lower the signal. The gist of the method: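 Primary human lung bronchial epithelial cells; compound exposure 24 h; TGF-b1 by ELISA; bidirectional fit, DMSO baseline. Parallel SRB total-protein staining for cytotoxicity.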

Regarding `O=C(O)C(F)(F)OC(F)(F)C(F)(F)OC(F)(F)C(=O)O`, the result in experiment [1], in experiment [2], in [3], in experiment [4], in [5] and in [6] was inactive. The outcome in experiment [7], in experiment [8], in [9], in experiment [10], in experiment [11] and in experiment [12] was inactive. Besides, the outcome in experiment [13], in [14], in experiment [15], in experiment [16], in experiment [17] and in experiment [18] was inactive. In addition, in experiment [19], the outcome was inactive.
Consider `CCCN(CCC)c1c([N+](=O)[O-])cc(C(C)C)cc1[N+](=O)[O-]`, for which the AC50 in [1] is 20 µM (active); in [2], 5.79 µM (active); in [3] it was 23.2 µM (active); in [14], 20 µM (active); in experiment [16] it was 31.7 µM (active). For the same compound, the result in [4], in experiment [5], in [20], in experiment [6], in [7] and in experiment [8] was inactive. For the same compound, the result in [9], in experiment [10], in experiment [11], in experiment [13], in experiment [15] and in experiment [17] was inactive. Moreover, the result in experiment [18] and in experiment [19] was inactive.
As to `O=S(=O)(F)C(F)(F)C(F)(F)C(F)(F)C(F)(F)C(F)(F)C(F)(F)C(F)(F)C(F)(F)F`, the result in experiment [1], in [2], in [3], in experiment [4], in experiment [5] and in experiment [6] was inactive. Further, the result in experiment [7], in experiment [8], in experiment [9], in experiment [10], in experiment [11] and in experiment [12] was inactive. Moreover, the result in experiment [13], in [14], in experiment [15], in [16], in experiment [17] and in experiment [18] was inactive. Moreover, the outcome in experiment [19] was inactive.
For the compound `Cc1cccc(N)c1`, the outcome in experiment [2], in [3], in [4], in experiment [5], in experiment [20] and in experiment [6] was inactive. Moreover, the result in [7], in experiment [8], in experiment [9], in [10], in experiment [11] and in [12] was inactive. Besides, the result in [13], in experiment [14], in experiment [15], in [16], in [17] and in experiment [18] was inactive. In addition, the outcome in experiment [19] was inactive.
As for `FC(F)(F)C(F)(C(F)(F)F)C(F)(F)C(F)(F)CC1CO1` (configuration not stated), the result in experiment [1], in experiment [2], in [3], in experiment [4], in experiment [5] and in experiment [6] was inactive. Moreover, the result in experiment [7], in experiment [8], in experiment [9], in [10], in experiment [11] and in [12] was inactive. The outcome in experiment [13], in experiment [14], in [15], in [16], in [17] and in experiment [18] was inactive. In [19], the result was inactive.
Regarding `Nc1ccc(Cl)cc1`, the result in [1], in experiment [2], in [3], in experiment [4], in [5] and in experiment [20] was inactive. The outcome in experiment [6], in [7], in experiment [8], in experiment [9], in experiment [10] and in experiment [11] was inactive. Further, the outcome in [12], in experiment [13], in experiment [14], in [15], in [16] and in experiment [17] was inactive. Also, the result in [18] and in experiment [19] was inactive.
For the compound `O=C(O)C(F)(F)OC(F)(F)C(F)(F)OC(F)(F)F`, the result in experiment [1], in experiment [2], in [3], in [4], in experiment [5] and in experiment [6] was inactive. Also, the outcome in [7], in experiment [8], in experiment [9], in experiment [10], in [11] and in experiment [12] was inactive. Besides, the result in [13], in [14], in experiment [15], in [16], in experiment [17] and in experiment [18] was inactive. The result in [19] was inactive. In addition, the AC50 is 1.42 µM (active) in experiment [7], 1.03 µM (active) in [15] and 1.17 µM (active) in experiment [17].

Usually AC50 stands for the midpoint of the concentration-response curve, whichever way the signal moves.
